Only some compounds are listed: those with a hit (about 3.4% of all), similar ones and a draw of the others.
MITF primary – MITF inhibitors, primary screen, biochemical, AlphaScreen, human | AlphaScreen MITF homodimerization, bead proximity signal | AID 1259374, 2018 | hit rate 0.91% among 650,000 | inhibition, % at 2.6 µM | Microphthalmia-associated transcription factor (Homo sapiens), O75030; in the data active = inhibition above about 50%;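 note: 0% = vehicle wells with protein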
TEAD-YAP block – TEAD-YAP interaction inhibition, primary screen, TEAD-YAP interaction inhibitor project, luminescence, HEK-TIYL cells | TEAD-Gal4/YAP UAS-luciferase luminescence | inhibition, % at 9.12 µM | hit rate 1.4% among 640,000; in the data active = inhibition above about 32%;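 note: 0% = median of test compound wells and 100% = reference inhibitor wells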
GPR151 activ – activators of human GPR151, primary screen, cell-based, PathHunter beta-arrestin, luminescence; hit rate 1% among 650,000; G-protein coupled receptor 151 (Homo sapiens), Q8TDV0; AID 1508602, 2020; activation, % at 11.2 µM; PathHunter beta-arrestin GPR151 cells; in the data active = activation above about 4.9%;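 note: 0% = median of compound wells and 100% = cells with positive control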
FBW7 activator – FBW7 E3 ligase activators, primary screen, biochemical, AlphaScreen, human; AlphaScreen FBW7–phospho-cyclin E peptide binding, activator screen; F-box/WD repeat-containing protein 7 (Homo sapiens), Q969H0; AID 1259310, 2017; normalized activity (activation), % at 26.1 µM; hit rate 0.13% among 650,000; in the data active = normalized activity above about 1.9%;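 note: purified mutant Fbw7 with reduced substrate affinity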
Target sequence (Q969H0 whole entry, looked up): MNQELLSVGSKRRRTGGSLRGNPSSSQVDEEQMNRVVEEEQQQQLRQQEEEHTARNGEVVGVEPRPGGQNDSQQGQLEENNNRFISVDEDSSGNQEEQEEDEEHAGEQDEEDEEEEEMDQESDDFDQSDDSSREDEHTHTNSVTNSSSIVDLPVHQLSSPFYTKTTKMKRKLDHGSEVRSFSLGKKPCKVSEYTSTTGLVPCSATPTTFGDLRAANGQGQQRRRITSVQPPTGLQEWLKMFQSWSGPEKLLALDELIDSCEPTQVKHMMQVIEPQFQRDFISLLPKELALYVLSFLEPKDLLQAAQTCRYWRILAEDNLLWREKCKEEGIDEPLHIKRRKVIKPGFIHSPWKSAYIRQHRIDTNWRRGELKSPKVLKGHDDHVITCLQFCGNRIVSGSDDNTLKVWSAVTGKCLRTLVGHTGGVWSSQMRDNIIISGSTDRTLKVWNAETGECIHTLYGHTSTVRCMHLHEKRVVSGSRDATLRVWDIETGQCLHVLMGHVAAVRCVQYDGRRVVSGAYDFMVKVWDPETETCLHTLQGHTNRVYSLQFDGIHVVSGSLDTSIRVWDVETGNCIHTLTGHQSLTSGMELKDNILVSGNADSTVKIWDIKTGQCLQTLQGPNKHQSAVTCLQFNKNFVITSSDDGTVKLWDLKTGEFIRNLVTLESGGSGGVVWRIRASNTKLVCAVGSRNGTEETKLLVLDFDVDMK
GPR151 confirm – GPR151 activators, triplicate retest, confirmation, cell-based, PathHunter beta-arrestin, luminescence | GPR151 PathHunter beta-arrestin cells, 90 min; % of EA-reagent control over plate median | 6,700 tested, under 10 active | AID 1508609, 2020 | shares compounds with GPR151 activ | activation, % at 11.2 µM;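 active = mean percent activation across replicates above the confirmation screen cutoff of 4.91%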
GPR119 counter – GPR119 activators in beta-arrestin cells, counter-screen for GPR151 activator project, cell-based, PathHunter beta-arrestin, luminescence, triplicate | hit rate 0.3% among 6,700 | activation, % at 11.2 µM | 90 min; 0 = compound-well median, 100 = enzyme-acceptor control | shares compounds with GPR151 activ;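 active = mean percent activation in the counterscreen above 29.09%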;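 note: counterscreen on off-target GPR119 to flag nonselective hits from the GPR151 activator screen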
* = called active by the depositor; . = no result shown; ! = not confirmed by another sample.

SMILES	MITF primary	TEAD-YAP block	GPR151 activ	FBW7 activator	GPR151 confirm	GPR119 counter
COc1cccc(S(=O)(=O)Nc2ccc(Cl)c(C(F)(F)F)c2)c1	2.7	1.4	7.1*	-0.1	1.1	-0.9
CC(=O)Cn1c(=O)c2c(nc3n(-c4ccccc4C)c(C)c(C)n23)n(C)c1=O	18.4	4.7	5.5*	0.1	-0.6	-1.2
CC1=CCC2C(=O)N(C(C)c3ccccc3)C(=O)C2C1 (centres undefined)	-6.6	1.0	7.5*	0.0	-1.2	-6.7
CCCNC(=O)C(=O)NCCc1ccc(OC)c(OC)c1	2.7	3.8	6.2*	-0.1	0.2	-6.7
CNS(=O)(=O)c1cccc(C(=O)OCC(N)=O)c1	-0.2	1.5	8.8*	0.0	-0.3	-1.3
O=C(Nc1ccc(F)c([N+](=O)[O-])c1)c1ccc(F)cc1	-9.9	7.6	0.4	0.0	.	.
COC(=O)c1ccc(Sc2cccc[n+]2[O-])cc1	0.0	2.8	-0.3	0.1	.	.
CCC(=O)NNC(=O)CSc1nnc2c3c(C)c(C)sc3nc(C(C)C)n12	-0.5	8.6	0.5	0.0	.	.
Cc1cc(NC(=O)Cc2ccccc2)c(=O)n(Cc2ccccc2F)c1	-2.0	-0.6	0.6	-0.1	.	.
CCn1nc(C)c(CCC(=O)N2CCC3(CC2)NC(=O)c2cccnc2N3C)c1C	7.3	4.2	2.5	0.0	.	.
CCOC(=O)c1ccc(NC(=O)CSc2ccc(Br)cc2)cc1	-1.5	2.6	7.9*	0.2	-0.2	-4.2
O=C1CC2c3ccccc3C1C1C(=O)N(c3ccccc3)C(=O)C21 (centres undefined)	-7.4	-1.7	8.7*	-0.2	-0.3	-6.5
CC1CN(c2ccc(Br)cc2)c2nc3c(c(=O)n(CC(N)=O)c(=O)n3C)n2C1 (centres undefined)	0.2	-7.1	10.3*	0.0	-1.7	-19.3
COc1ccc(-c2nc3cnccn3c2NCc2ccc(F)cc2)c(OC)c1	-6.0	13.2	1.8	-0.1	.	.
Cc1nc2cc(F)ccc2n1C1CCN(CC(N)=O)CC1	11.0	5.8	1.1	0.8	.	.
CCCCC(C(=O)Nc1ccccc1Cl)N1C(=O)C2C3c4ccccc4C(c4ccccc43)C2C1=O (centres undefined)	-11.5	-1.0	-2.1	0.5	.	.
NC(=O)CC(c1ccccc1)c1ccc2c(c1)OCO2 (centres undefined)	-0.3	12.2	6.4*	-0.1	-0.1	6.2
O=C(NCc1cccc(C(F)(F)F)c1)c1cnc(-c2ccccc2)s1	1.4	14.0	7.6*	0.0	-1.0	-3.9
CC[n+]1c(/C=C/N(C)c2ccccc2)oc(-c2ccccc2)c1-c1ccccc1	1.9	91.7*	5.7*	0.0	0.5	18.4
Cc1ccccc1C(=O)N/N=C/c1ccc(OCC(=O)N2CCCCC2)cc1	12.5	4.2	6.7*	0.4	1.1	7.8
CC(=O)c1c(C)[nH]c(C(=O)COC(=O)c2ccc(-n3nc(C)cc3C)cc2)c1C	0.3	10.3	7.7*	-0.1	0.5	5.9
COc1cc(Nc2cc(N3CCOCC3)ncn2)cc(OC)c1OC	10.7	-2.6	-0.7	0.2	.	.
c1ccc(OCCCN2CCC3(CC2)OCCc2c3[nH]c3ccccc23)cc1	-0.4	-8.4	-0.2	0.0	.	.
COc1ccc2cc(CN(CCCO)C(=O)c3ccc(C)cc3)c(=O)[nH]c2c1	4.3	-4.3	5.5*	0.0	1.4	6.1
C=CCOc1ccc(CNC2CCCC2)cc1OC	-23.9	-1.2	5.7*	0.1	-0.3	3.0
SMILES	MITF primary	TEAD-YAP block	GPR151 activ	FBW7 activator	GPR151 confirm	GPR119 counter
Cc1cc(C(=O)Nc2cccc(C(F)(F)F)c2)on1	5.6	-0.6	0.7	0.1	.	.
COC(=O)c1ccc(C(c2c(O)ccc3ccccc23)N2CCOCC2)cc1 (centres undefined)	1.5	-8.1	0.2	-0.1	.	.
CCOCCCNC(=S)N1CCN(c2nc(-c3ccc(F)cc3)cs2)CC1	7.4	32.8*	5.8*	0.1	1.3	20.5
O=C(Nc1cccc2ccccc12)C1CC(=O)N(c2cccc(Cl)c2)C1 (centres undefined)	7.3	-1.0	6.9*	0.3	0.1	6.0
O=S(Cc1ccccc1)CC(O)COCc1ccccc1 (centres undefined)	9.7	-0.1	-0.1	0.3	.	.
CCOCCOC(=O)C1=C(C)NC2=C(C(=O)CCC2)C1c1ccc(F)c(F)c1 (centres undefined)	6.3	7.0	11.7*!	-0.1	0.8	17.1
COC1C(OC(N)=O)C(O)C(Oc2ccc3c(O)c(NC(=O)c4ccc(O)c(CC=C(C)C)c4)c(=O)oc3c2C)OC1(C)C (centres undefined)	-2.4	0.7	6.6*!	0.1	0.3	-1.1
O=C(CCCN1C(=O)c2ccccc2C1=O)NC12CC3CC(CC(O)(C3)C1)C2	-36.5	-16.0	-1.1	0.0	.	.
CC(C#N)Sc1nnc(-c2cccnc2)n1C1CCCCC1C (centres undefined)	-8.2	-4.7	4.9	0.1	.	.
O=C(NCCc1ccc(O)cc1)c1cccc(N2CCC(N3CCOCC3)CC2)n1	1.8	3.7	5.6*	0.0	-1.1	-14.6
O=C(COC(=O)c1cc([N+](=O)[O-])ccc1NCCO)Nc1ccc(F)cc1	-38.2	10.8	1.1	0.0	.	.
OC1CCN(c2ccnc3c(-c4ccc(F)c(Cl)c4)cnn23)CC1	-21.6	-56.4	-1.5	-0.2	.	.
O=C(C1CCN(S(=O)(=O)c2ccccc2)CC1)N1CCCC2CCCCC21 (centres undefined)	11.3	3.7	6.2*	-0.1	0.8	5.3
Clc1nc(NCc2ccccc2)c2ncn(-c3ccccc3)c2n1	5.0	-18.5	5.0*	0.0	2.1	-4.5
CC(=O)c1ccc(N2C(=O)C3C(C2=O)C2(CO)C=CC3(C)O2)cc1 (centres undefined)	8.5	0.8	5.5*	-0.1	0.1	-4.7
Nc1c(Cl)ncnc1N1CCN(c2ncnc(Cl)c2N)CC1	-3.4	-3.4	5.4*	-0.1	0.3	6.7
CCCNC(=O)CCc1nc(-c2ccccc2Cl)no1	-2.7	2.8	-1.3	0.1	.	.
Oc1ccc(/C=N/Nc2ccc3ccccc3n2)c(O)c1O	21.1	-30.1	-0.5	-0.6	.	.
CC(C)(C)NC(=O)NC(=O)COC(=O)Cc1ccc(Cl)c(Cl)c1	1.3	-1.4	7.2*	-0.1	-0.2	-1.6
COc1ccc(CCNc2nc(Nc3ccc(N4CCOCC4)cc3)nc3c2ncn3-c2ccccc2)cc1	11.9	12.0	6.5*	-0.2	-0.3	9.8
Cc1ccc(Cl)cc1N1CCN(C(=O)CN(CCc2ccccc2)S(C)(=O)=O)CC1	-5.7	-0.1	1.0	0.0	.	.
Cc1oc(-c2cccs2)nc1CSCC(=O)N1CCCC1	-5.5	2.5	-0.1	0.0	.	.
COc1ccc(Cn2c(=O)[nH]c3c(C(N)=O)nc(-c4cccc(C)c4)nc32)cc1	-0.1	6.9	-0.2	0.0	.	.
CC(C)NC(=O)C1=CCN(S(=O)(=O)c2ccc(F)cc2)CC1	4.5	-5.1	2.0	-0.1	.	.
